The text below walks through data of PubChem BioAssay (NCATS).

Inconclusive results are not listed. Entries that show only a call come without a potency. Active and inactive are the calls of the source. Calls come from the whole dose curve; as a rule, active = well fitted curve in the direction sought with a large enough effect; inconclusive = small, poorly fitted or top-dose-only effect, or another doubt; inactive = no such curve, though single readings can be large; an effect the other way counts as inactive or inconclusive. Residues, ends and D or L forms follow the SMILES beside them. *: point of attachment. Cbz = O=C(OCc1ccccc1)*

A short description of test [1]: qHTS to identify inhibitors of the type 1 interferon - major histocompatibility complex class I in skeletal muscle: primary screen against the NCATS LOPAC collection (AID 1347405).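 Note: human myoblasts with HiBiT tag on endogenous HLA-B stimulated by IFN-beta; lytic HiBiT luminescence reporting HLA-B protein level.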 Note: potency is the fitted concentration of half-maximal effect. The conditions noted are these: iHSKM muscle cells, IFN-b-induced MHC-I HiBiT luminescence, 24 h; series mostly up to 45.9 µM. The gist of the method: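 HLA-B HiBiT myoblasts, IFN-b 4 ng/ml, dexamethasone-free medium; compounds 7-pt 1:4.3 titration, top 46 uM final; 24 h at 37 C; Nano-Glo HiBiT lytic reagent, 10 min RT, luminescence.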

A short description of test [2]: qHTS for inhibitors of adenylyl cyclases using a fission yeast platform: a pilot screen against the NCATS LOPAC library (AID 1347410). The conditions noted are these: S. pombe CHP2027, fbp1-GFP fluorescence, 18 h, yeast expressing mammalian AC9 and human GNAS; series mostly up to 57.5 µM. The essentials:
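GFP from fbp1-GFP reporter, read by Acumen laser cytometry, indicates AC inhibition in fission yeast expressing AC9, GNAS and PDE4D2. Cells grown 18 h in the dark at 30C with compounds, final up to 57 uM.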

Test [3] in a line: Validation qHTS assay for inhibitors of Activation Induced Cytidine Deaminase (AID): UDG Counterscreen signal (AID 1347427). Particulars: biochemical UDG counterscreen, fluorescence signal; series mostly up to 115 µM. The essentials: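 Fluorescence at 560 nm excitation, 665 nm emission reports UDG signal after 250 mM NaOH (2x) addition and 30 min. Enzymes (AID 1 uM, UDG 2 U/mL, at 4/3x) preincubated 10 min with compound, then 4 h with 4x 250 nM DJC20/DJC23 substrate at room temperature.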

Take `COc1cc(N)c(Cl)cc1C(=O)OCCN1CCCCC1`: the Potency result in test [1] and in test [3] was “inactive” in each case. The call in test [2] was inactive.

For the compound `COc1cc2c(CCNC(C)=O)c[nH]c2cc1O`, the Potency result in test [1] and in test [3] was “inactive” in each case. The compound was classed as inactive in test [2].

In the case of `COc1ccccc1N1CCN(CCCNc2c(C)c(=O)n(C)c(=O)n2C)CC1`, the Potency entry in test [1] and in test [3] was “inactive” in each case. Further, in test [2], the compound was classed as inactive.

Consider `Nc1ccc(N2C(=O)c3ccccc3C2=O)c(Cl)c1`, for which the Potency entry in test [1] and in test [3] was “inactive” throughout. The result in test [2] was inactive.

Consider `CC(C)(C)c1cc(/C=C(\C#N)C(N)=S)cc(C(C)(C)C)c1O`, for which the Potency entry in test [1] and in test [3] was “inactive” each time. In test [2], the compound was called inactive.

`C[C@H](NC(=O)/C(C#N)=C/c1ccc(O)c(O)c1)c1ccccc1`: the Potency entry in test [1] and in test [3] was “inactive” each time. In addition, the compound was called inactive in test [2].

As for `COC(=O)C(C)(N)Cc1ccc(O)cc1` (centres undefined), the Potency result in test [1] and in test [3] was “inactive” throughout. For the same compound, in test [2], the compound was classed as inactive.

As to `CCn1c(=O)[nH]c2cc(Cl)c(Cl)cc21`, the Potency in test [1] is 3.16 µM (active). For the same compound, the compound was classed as inactive in test [2]. In addition, the Potency entry in test [3] was “inactive”.

For `CC(C)Cn1c(=O)n(C)c(=O)c2[nH]cnc21`, the Potency result in test [1] and in test [3] was “inactive” in each case. Further, the call in test [2] was inactive.

For `CN[C@H](CC(=O)O)C(=O)O`, the Potency result in test [1] and in test [3] was “inactive” each time. Further, the result in test [2] was inactive.

As to `CCCCOc1cc(CC2CNC(=O)N2)ccc1OC` (centres undefined), the Potency entry in test [1] and in test [3] was “inactive” throughout. Further, the compound was called inactive in test [2].

Consider `CC(C)(C)c1ccc(/C=C/C(=O)Nc2ccc3c(c2)OCCO3)cc1`, for which the Potency entry in test [1] and in test [3] was “inactive” throughout. Also, in test [2], the result was inactive.

With `Oc1ccc(Cn2cc[nH]c2=S)cc1`, the Potency entry in test [1] and in test [3] was “inactive” each time. Moreover, the call in test [2] was inactive.

In the case of `NOCC(=O)O`, the Potency result in test [1] and in test [3] was “inactive” throughout. Also, the outcome in test [2] was inactive.

For `CC(C)C[C@H](NC(=O)[C@H](O)[C@H](N)Cc1ccccc1)C(=O)O`, the Potency entry in test [1] and in test [3] was “inactive” throughout. In addition, the outcome in test [2] was inactive.

For the compound `Nc1nc2c(cnn2CCc2ccccc2)c2nc(-c3ccco3)nn12`, the Potency entry in test [1] and in test [3] was “inactive” each time. In addition, the outcome in test [2] was inactive.

As for `Fc1ccc(CN(C2=NCCN2)c2c(Cl)cccc2Cl)cc1`, the Potency entry in test [1] and in test [3] was “inactive” in each case. For the same compound, the compound was classed as inactive in test [2].

Take `Cc1cccc(C(=O)NCN2CCN(c3ccccc3C#N)CC2)c1`: the Potency result in test [1] and in test [3] was “inactive” in each case. Moreover, the result in test [2] was inactive.

Regarding `c1ccc(C2CN3CCSC3=N2)cc1` (centres undefined), the Potency entry in test [1] and in test [3] was “inactive” throughout. Moreover, the result in test [2] was inactive.

Turning to `Cn1c(=O)c2[nH]c(-c3ccc(S(=O)(=O)O)cc3)nc2n(C)c1=O`, the Potency result in test [1] and in test [3] was “inactive” throughout. The compound was classed as inactive in test [2].

On to `CC(C)[C@H](NC(=O)OCc1ccccc1)C(=O)N[C@H](C=O)Cc1ccccc1` (Cbz-Val-Phe-aldehyde), for which the Potency entry in test [1] and in test [3] was “inactive” each time. In addition, the outcome in test [2] was inactive.

On to `CCCCCC(O)CCCC(=O)O` (centres undefined), for which the Potency entry in test [1] and in test [3] was “inactive” throughout. Also, the compound was called inactive in test [2].

For the compound `O=c1oc(Cl)c(Cl)c2ccccc12`, the Potency result in test [1] and in test [3] was “inactive” throughout. Further, the call in test [2] was inactive.

For the compound `CCC(=O)N1CCN(C(=O)c2ccccc2)CC1`, the Potency entry in test [1] and in test [3] was “inactive” throughout. Also, the compound was classed as inactive in test [2].

For `N=S(=O)(O)Cc1noc2ccccc12`, the Potency result in test [1] and in test [3] was “inactive” throughout. Besides, the compound was classed as inactive in test [2].

As to `Cc1cccc(C)c1OCC(N)C(C)C` (centres undefined), the Potency entry in test [1] and in test [3] was “inactive” in each case. The outcome in test [2] was inactive.

Consider `N[C@H]1CONC1=O`, for which the Potency result in test [1] and in test [3] was “inactive” each time. Also, the result in test [2] was inactive.

As for `CN(C)CCCc1cc(C(=O)Nc2ccc(-c3ccncc3)cc2)ccc1O`, the Potency entry in test [1] and in test [3] was “inactive” in each case. Also, the outcome in test [2] was inactive.

Consider `COC(=O)[C@H](NC(=O)c1cc(-c2ccccc2)nc2ccccc12)c1ccccc1`, for which the Potency entry in test [1] and in test [3] was “inactive” in each case. In test [2], the compound was classed as inactive.

In the case of `CC(C)(C)NCC(O)COc1cccc2[nH]c(=O)[nH]c12` (centres undefined), the Potency result in test [1] and in test [3] was “inactive” in each case. Besides, the outcome in test [2] was inactive.

As for `Nc1nc2c(nc(Br)n2C2OC3COP(=O)(O)O[C@@H]3C2O)c(=O)[nH]1` (some centres undefined), the Potency result in test [1] and in test [3] was “inactive” throughout.

On to `O=c1ccc2c(OCCCCc3ccccc3)c3ccoc3cc2o1`, for which the Potency result in test [1] and in test [3] was “inactive” each time.

In the case of `NC1(C(=O)O)CCc2cc(C(=O)O)ccc21` (centres undefined), the result in test [2] was inactive.

As to `Nc1ncnc2c1nc(Br)n2C1OC2COP(=O)(O)O[C@@H]2C1O` (some centres undefined), the Potency result in test [1] and in test [3] was “inactive” throughout.

Turning to `CN1CC(O)C(O)C(O)C1CO` (centres undefined), the Potency result in test [1] and in test [3] was “inactive” throughout.

`C[N+](C)(C)CC=O`: the Potency entry in test [1] and in test [3] was “inactive” each time.

For `CCCn1c(=O)c(C)cn2nc(N)nc12`, the Potency entry in test [1] and in test [3] was “inactive” in each case. The compound was classed as inactive in test [2].

Regarding `NC1C=CC=C(C(=O)O)C1` (centres undefined), the Potency entry in test [1] and in test [3] was “inactive” throughout.

With `CN(CC[C@@H](Oc1ccc(C(F)(F)F)cc1)c1ccccc1)CC(=O)O`, the Potency result in test [1] and in test [3] was “inactive” in each case.

With `CC1=C(C(=O)O)N2C(=O)[C@@H](NC(=O)C(N)C3=CCC=CC3)[C@H]2SC1` (some centres undefined), the Potency entry in test [1] and in test [3] was “inactive” in each case.

On to `Cc1ccccc1/C=C/C1=NCCN1`, for which the compound was called inactive in test [2].

With `Cn1cc(C(F)(F)F)nc1-c1ccc(OCC(O)CNCCOc2ccc(O)c(C(N)=O)c2)cc1` (centres undefined), the Potency result in test [1] and in test [3] was “inactive” each time. Moreover, in test [2], the result was inactive.

Turning to `N[C@H](C(=O)O)[C@H](Cc1ccccc1)C(=O)O`, the Potency result in test [1] and in test [3] was “inactive” each time.

In the case of `CC(=O)O[C@H]1CC2(C)[C@@H](C[C@@H](O)[C@H]3[C@@]4(C)CC[C@@H](O)[C@@H](C)[C@@H]4CC[C@@]32C)C1=C(CCC=C(C)C)C(=O)O` (some centres undefined), the Potency entry in test [1] and in test [3] was “inactive” each time. The outcome in test [2] was inactive.
